The target in experiment [1] is Progesterone receptor (Homo sapiens) (UniProt P06401). Kind of experiment: qHTS assay to identify small molecule agonists of the progesterone receptor (PR) signaling pathway (AID 1346784; calls by dose curve; also: nearly all actives have a fitted effect of over 30% in size). The gist of the method:
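Using charcoal-stripped serum (2%) to limit endogenous steroids, PR-UAS-bla HEK 293T cells received compounds for 16 hr at 37C after 6 hr plating; beta-lactamase FRET fluorescence was recorded following 2 hr substrate loading at room temperature.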
(In qHTS, concentration-response curves come from the screen itself.)

Experiment [2] shares this target. The experiment is described as follows: qHTS assay to identify small molecule antagonists of the progesterone receptor (PR) signaling pathway (AID 1346795; active = well fitted inhibition curve with a large enough effect in the signal ratio in the repeat runs, not every such curve was filed as active; the % refers to the signal ratio; also: potency is read from the fitted curve at half-maximal effect). Put shortly:
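Inhibition of R5020-induced (1 nM final) beta-lactamase reporter signal in PR-UAS-bla HEK293T cells was scored by FRET fluorescence after overnight (16 hr) compound treatment.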

Experiment [3] in a line: qHTS assay to identify small molecule antagonists of the progesterone receptor (PR) signaling pathway - cell viability counter screen (AID 1346798). Also: series mostly up to about 92 µM; nearly all actives have a fitted effect of over 50% in size. The gist of the method:
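ATP content as viability readout: CellTiter-Glo luminescence, 30 min room temperature, in PR-UAS-bla HEK293T cells after 16 hr compound/R5020 treatment at 37C and 5% CO2.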

Experiment [4] is described as follows: qHTS assay to identify small molecule antagonists of the TGF-beta/Smad signaling pathway - cell viability counter screen (AID 1346824). Also: nearly all actives have a fitted effect of over 50% in size. The gist of the method: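 SBE-bla HEK 293T cells, incubated overnight, then compound plus 0.25 ng/mL TGF-beta1 (stock added) for 5 hr at 37 C. Viability was read in the same wells by CellTiter-Glo luminescence after 30 min at room temperature.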

The nature of experiment [5]: qHTS assay to identify small molecule agonists of the TGF-beta/Smad signaling pathway - cell viability counter screen (AID 1346829). Also: top concentration of the series differs between compounds; nearly all actives have a fitted effect of over 45% in size. Put shortly: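 Same-well cytotoxicity: CellTiter-Glo added after the 2 hr room-temperature beta-lactamase substrate step, luminescence measured 30 min later; cells had 5 hr of compound at 37 C.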
Experiment [6] can be described thus: qHTS assay to identify small molecule agonists of the TGF-beta/Smad signaling pathway (AID 1346859; active = well fitted activation curve with a large enough effect in the signal ratio in the repeat runs, not every such curve was filed as active; the % refers to the signal ratio; also: series mostly up to about 77 µM). The gist of the method:
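Stable Smad binding element-beta-lactamase HEK 293T cells; 5 hr compound exposure at 37 C under 5% CO2; 2 hr room-temperature substrate step; fluorescence excited at 405 nm, collected at 460 nm and 530 nm.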

Experiment [7] concerns the target Thyrotropin-releasing hormone receptor (Homo sapiens) (UniProt P34981). The experiment is described as follows: qHTS assay to identify small molecule antagonists of the thyrotropin-releasing hormone receptor (TRHR) signaling pathway (AID 1346877; active = well fitted inhibition curve with a large enough effect in the repeat runs, not every such curve was filed as active; also: series mostly up to about 51 µM). The gist of the method:
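HEK293/TRHR cells, 18 h, 37 °C; Ca2+ dye 2 h; cpd 5 min RT; TRH 1 nM final; fluorescence read 3 min, 1 s intervals; 15 concs, triplicate.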

The target is the same in experiment [8]. Kind of experiment: qHTS assay to identify small molecule agonists of the thyrotropin-releasing hormone receptor (TRHR) signaling pathway (AID 1346891; calls by dose curve;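 also: HEK293 cells expressing TRHR with calcium dye readout; series mostly up to about 58 µM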). Put shortly: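 In 1536-format, 1500 TRHR-Hek293 cells per well grew 18 h, took up calcium dye for 2 h at 37 °C, received compound, and were read kinetically; 15-point titrations, triplicates.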
A short description of experiment [9]: Human pregnane X receptor (PXR) small molecule agonists, qHTS cell viability counter screen (AID 1346977). Also: nearly all actives have a fitted effect of over 50% in size. The gist of the method: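 Readout is CellTiter-Fluor fluorescence from PXR-Luc HepG2 cells. Plated cells rested 5hr, then were treated with compounds for 24hr at 37C and 5% CO2, with reagent present during the last hour.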
The nature of experiment [10]: Caspase-3/7 induction in HepG2 cells by small molecules, qHTS assay (AID 1346978). Also: nearly all actives have a fitted effect of over 15% in size. Put shortly: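 Wild-type HepG2 cells, 2,000/well, settled 5 hr at 37 C and 5% CO2, then compound-treated for 17 hr; caspase-3/7 activity read by luminescent Caspase-Glo 3/7 after 30 min at room temperature.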
A short description of experiment [11]: Caspase-3/7 induction in CHO-K1 cells by small molecules, qHTS cell viability counter screen (AID 1346979). Also: nearly all actives have a fitted effect of over 35% in size. Put shortly: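 To flag cytotoxic compounds, treated CHO-K1 wild-type cells were given CellTiter-Fluor at 16hr and read fluorescently after 1hr at 37C; the caspase-3/7 luminescence was measured in these same wells.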
The nature of experiment [12]: Caspase-3/7 induction in CHO-K1 cells by small molecules, qHTS assay (AID 1346980). Also: nearly all actives have a fitted effect of over 15% in size. Put shortly:
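Wild-type CHO-K1 cells exposed to compounds for 17hr at 37 C, 5% CO2. Caspase-3/7 activity then measured by Caspase-Glo 3/7 luminescence after 30min at room temperature.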

A short description of experiment [13]: Caspase-3/7 induction in HepG2 cells by small molecules, qHTS cell viability counter screen (AID 1346981). Also: series mostly up to about 92 µM; nearly all actives have a fitted effect of over 30% in size. The gist of the method: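 Fluorescence read-out of live-cell protease activity (CellTiter-Fluor) after 1 hr with reagent. This was measured in the same wells as the caspase-3/7 luminescence, on HepG2 cells exposed to DMSO-dissolved compounds for 16 hr at 37 C.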

The target of experiment [14] is Acetylcholinesterase (Homo sapiens) (UniProt P22303). The experiment is described as follows: Acetylcholinesterase (AChE) small molecule antagonists: colormetric cell-based qHTS assay (AID 1347395; calls by dose curve; also: nearly all actives have a fitted effect of over 30% in size). The gist of the method: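 Neuroblastoma line SH-SY5Y supplied the enzyme; cells were preincubated with compound for 30 min at 37 C and 5% CO2. Acetylthiocholine with DTNB was then added for 90 min at 37 C, and thiocholine was measured by colour.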

Experiment [15] shares this target. The experiment is described as follows: Acetylcholinesterase (AChE) small molecule antagonists: enzyme-based qHTS assay (AID 1347397; calls by dose curve; also: nearly all actives have a fitted effect of over 55% in size). To be noted: Potency: AChE enzyme activity inhibition. The gist of the method: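 Colorimetric DTNB read-out of thiocholine released from acetylthiocholine by recombinant human AChE (50 mU/mL as dispensed). Compounds were preincubated 30 min at RT before substrate/DTNB addition, with a 10 min RT reaction.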

Experiment [16] addresses Nuclear receptor subfamily 1 group I member 2 (Homo sapiens) (UniProt O75469). Kind of experiment: Human pregnane X receptor (PXR) small molecule agonists, qHTS assay (AID 1346982). Also: nearly all actives have a fitted effect of over 35% in size. The gist of the method: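 HepG2 PXR-Luc reporter line, 5% charcoal-stripped FBS; 5 hr pre-incubation, compound (DMSO) 24 hr at 37 C/5% CO2; ONE-Glo 30 min RT; luminescence read-out.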
Experiment [17] in a line: qHTS assay to identify small molecule agonists of the progesterone receptor (PR) signaling pathway - cell viability counter screen (AID 1346799; calls by dose curve; also: nearly all actives have a fitted effect of over 45% in size). The gist of the method: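 Cytotoxicity in PR-bla HEK293T cells: 16 h compound, 37C; CellTiter-Glo added post-FRET read; luminescence after 30 min RT.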

Unmarked numbers belong to inactive results. Records with an inconclusive call do not appear. Calls of active or inactive are those of the source. Unless noted, calls follow the shape of the dose curve; as a rule, active = well fitted curve in the direction sought with a large enough effect in the repeat runs; inconclusive = weak or mixed curves; inactive = no such curve, though single readings can be large; an effect the other way counts as inactive or inconclusive.

Chain of Thyrotropin-releasing hormone receptor (Homo sapiens) (P34981 whole entry, looked up): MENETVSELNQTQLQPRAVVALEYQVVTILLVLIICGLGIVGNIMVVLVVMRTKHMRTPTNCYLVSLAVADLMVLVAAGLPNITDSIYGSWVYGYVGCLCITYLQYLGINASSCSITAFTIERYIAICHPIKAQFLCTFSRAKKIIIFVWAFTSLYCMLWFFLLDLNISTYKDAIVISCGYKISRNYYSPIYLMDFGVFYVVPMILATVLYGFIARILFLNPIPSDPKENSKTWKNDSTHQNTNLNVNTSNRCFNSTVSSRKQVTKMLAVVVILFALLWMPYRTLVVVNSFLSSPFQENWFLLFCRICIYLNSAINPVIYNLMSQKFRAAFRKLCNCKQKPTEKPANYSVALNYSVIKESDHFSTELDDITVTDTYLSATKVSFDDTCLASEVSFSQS
Chain of Nuclear receptor subfamily 1 group I member 2 (Homo sapiens) (O75469 whole entry, looked up): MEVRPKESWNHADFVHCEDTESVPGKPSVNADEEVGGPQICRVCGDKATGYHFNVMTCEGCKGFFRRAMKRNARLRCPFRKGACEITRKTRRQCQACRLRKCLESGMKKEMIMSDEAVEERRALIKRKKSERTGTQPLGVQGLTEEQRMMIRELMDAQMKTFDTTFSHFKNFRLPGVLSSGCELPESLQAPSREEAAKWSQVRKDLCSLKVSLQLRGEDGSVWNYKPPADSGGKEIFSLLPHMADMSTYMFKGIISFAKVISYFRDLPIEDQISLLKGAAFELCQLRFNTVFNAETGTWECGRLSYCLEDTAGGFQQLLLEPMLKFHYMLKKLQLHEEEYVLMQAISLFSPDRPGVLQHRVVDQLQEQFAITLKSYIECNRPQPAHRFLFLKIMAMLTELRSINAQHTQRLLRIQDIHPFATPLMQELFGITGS
Chain of Progesterone receptor (Homo sapiens) (P06401 whole entry, looked up): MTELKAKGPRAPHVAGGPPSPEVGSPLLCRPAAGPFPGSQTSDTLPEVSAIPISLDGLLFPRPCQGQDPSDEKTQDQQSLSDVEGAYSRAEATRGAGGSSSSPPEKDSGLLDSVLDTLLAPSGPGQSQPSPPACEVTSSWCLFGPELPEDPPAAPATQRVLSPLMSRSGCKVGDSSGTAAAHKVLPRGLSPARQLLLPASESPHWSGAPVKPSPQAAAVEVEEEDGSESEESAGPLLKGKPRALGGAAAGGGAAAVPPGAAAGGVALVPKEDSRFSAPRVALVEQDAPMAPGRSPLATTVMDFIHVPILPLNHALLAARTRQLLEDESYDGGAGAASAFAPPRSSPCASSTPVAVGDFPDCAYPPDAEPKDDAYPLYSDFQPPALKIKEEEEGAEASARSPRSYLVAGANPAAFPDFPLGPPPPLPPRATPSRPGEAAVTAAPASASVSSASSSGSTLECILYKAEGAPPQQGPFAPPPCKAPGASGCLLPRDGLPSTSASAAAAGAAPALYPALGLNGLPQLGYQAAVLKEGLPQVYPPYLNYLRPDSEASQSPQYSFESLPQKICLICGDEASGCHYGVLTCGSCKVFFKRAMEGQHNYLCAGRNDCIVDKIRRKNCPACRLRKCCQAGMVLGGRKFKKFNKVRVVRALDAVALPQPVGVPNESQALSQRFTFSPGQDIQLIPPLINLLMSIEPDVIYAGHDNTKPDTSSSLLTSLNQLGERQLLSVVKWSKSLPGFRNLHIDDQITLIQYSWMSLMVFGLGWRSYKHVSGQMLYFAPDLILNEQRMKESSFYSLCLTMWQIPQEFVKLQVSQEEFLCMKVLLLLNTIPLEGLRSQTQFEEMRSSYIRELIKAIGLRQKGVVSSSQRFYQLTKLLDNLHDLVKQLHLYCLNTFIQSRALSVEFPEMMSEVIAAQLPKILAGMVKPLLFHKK
Chain of Acetylcholinesterase (Homo sapiens) (P22303 whole entry, looked up): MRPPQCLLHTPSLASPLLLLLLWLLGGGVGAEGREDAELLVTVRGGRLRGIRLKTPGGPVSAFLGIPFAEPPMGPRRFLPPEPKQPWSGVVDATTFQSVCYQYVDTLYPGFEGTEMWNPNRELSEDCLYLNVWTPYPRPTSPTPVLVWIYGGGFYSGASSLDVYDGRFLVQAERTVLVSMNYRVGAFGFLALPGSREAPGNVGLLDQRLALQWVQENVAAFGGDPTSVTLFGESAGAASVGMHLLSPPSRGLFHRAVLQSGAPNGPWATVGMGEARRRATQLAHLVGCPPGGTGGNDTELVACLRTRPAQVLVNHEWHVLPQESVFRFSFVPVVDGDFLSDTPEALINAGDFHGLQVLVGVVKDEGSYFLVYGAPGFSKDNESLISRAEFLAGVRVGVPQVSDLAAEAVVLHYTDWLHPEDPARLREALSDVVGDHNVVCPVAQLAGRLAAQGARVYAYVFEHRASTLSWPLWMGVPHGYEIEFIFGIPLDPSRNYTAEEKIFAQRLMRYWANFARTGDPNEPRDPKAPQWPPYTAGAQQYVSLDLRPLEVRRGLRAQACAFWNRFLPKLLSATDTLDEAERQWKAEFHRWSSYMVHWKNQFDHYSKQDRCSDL

Consider `CSc1ccc(C(=O)C(C)(C)N2CCOCC2)cc1`, for which the Potency result in [1], in [3], in experiment [4], in experiment [9], in experiment [10] and in experiment [11] was “inactive” throughout. Also, the Potency result in [12], in experiment [13], in experiment [14] and in experiment [15] was “inactive” each time. Besides, the Potency in experiment [2] is 27.3 µM (active). Moreover, the compound was called inactive in experiment [5], in experiment [6], in experiment [7] and in experiment [8].
Take `CCOP(=O)(N=C1SCCS1)OCC`: the Potency entry in experiment [1], in experiment [2], in experiment [3], in [4], in experiment [9] and in [10] was “inactive” each time. Also, the Potency result in [11], in experiment [12], in [13], in experiment [16] and in experiment [15] was “inactive” throughout. Moreover, the result in experiment [5], in experiment [6], in [7] and in experiment [8] was inactive.
`O=NN1CCN(N=O)CC1`: the Potency entry in [1], in [2], in [3], in experiment [17], in experiment [9] and in [10] was “inactive” in each case. Besides, the Potency entry in experiment [11], in experiment [12], in experiment [16] and in [14] was “inactive” throughout. The outcome in [5], in experiment [6], in [7] and in experiment [8] was inactive.
For `COc1cc(OC)nc(Sc2cccc(Cl)c2C(=O)O)n1`, the Potency result in experiment [1], in experiment [2], in [3], in experiment [4], in experiment [9] and in [10] was “inactive” in each case. For the same compound, the Potency entry in experiment [11], in experiment [12], in [13] and in experiment [16] was “inactive” in each case. Besides, the outcome in [5], in experiment [6], in experiment [7] and in experiment [8] was inactive.
Regarding `OCCSCSCCO`, the Potency result in experiment [1], in [2], in [3], in experiment [4], in experiment [9] and in experiment [10] was “inactive” each time. Also, the Potency entry in experiment [11], in [12], in experiment [13], in experiment [16], in experiment [14] and in [15] was “inactive” throughout. Further, the compound was called inactive in [5], in experiment [6], in experiment [7] and in experiment [8].
With `CNC(=O)Oc1c(C(C)(C)C)cc(C)cc1C(C)(C)C`, the Potency result in [1], in experiment [2], in experiment [3], in experiment [4], in [9] and in experiment [10] was “inactive” in each case. The Potency entry in experiment [11], in [12], in [13], in experiment [16], in experiment [14] and in [15] was “inactive” each time. Moreover, the compound was called inactive in experiment [5], in experiment [6], in experiment [7] and in experiment [8].
Turning to `ClC(Cl)Br`, the Potency entry in experiment [1], in [2], in experiment [3], in [17], in [9] and in experiment [10] was “inactive” each time. Further, the Potency result in experiment [11], in experiment [12], in experiment [13], in experiment [16], in experiment [14] and in experiment [15] was “inactive” in each case. The call in experiment [5], in experiment [6], in experiment [7] and in experiment [8] was inactive.
For `COc1cc(OC)nc(Oc2cccc(Oc3nc(OC)cc(OC)n3)c2C(=O)O)n1`, the Potency entry in experiment [1], in experiment [2], in [3], in experiment [4], in [9] and in experiment [10] was “inactive” in each case. Besides, the Potency entry in [11], in [12], in experiment [13], in [16], in [14] and in experiment [15] was “inactive” throughout. Further, the compound was classed as inactive in [5], in [6], in experiment [7] and in [8].
For `CC(C(O)c1ccccc1)N(C)C/C=C/c1ccccc1` (centres undefined), the Potency entry in experiment [1], in experiment [2], in [3], in experiment [17], in experiment [10] and in [11] was “inactive” in each case. In addition, the Potency entry in [12], in experiment [13], in experiment [16] and in [14] was “inactive” each time. Besides, the compound was called inactive in experiment [5] and in experiment [6].

The values above are taken from PubChem BioAssay (Tox21).
